Experimental data: PubChem BioAssay (NCATS)
Results filed as inconclusive are left out. Activity calls are given as the source filed them. Calls follow the shape of the dose curve; as a rule, active = well fitted curve in the direction sought with a large enough effect; inconclusive = small, poorly fitted or top-dose-only effect, or another doubt; inactive = no such curve, though single readings can be large; an effect the other way counts as inactive or inconclusive.

What was measured:
JEG-3 = assay: Primary qHTS to identify gynecologic anti-cancer compounds using libraries of approved drugs and bioactive compounds (AID 1345084); conditions: Gynecologic cancer cell panel viability, ATPlite luminescence, 48 h; series mostly up to 57.5 µM; also: nearly all actives have a fitted effect of over 55% in size
Outline: (§1)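 Five-point cytotoxicity, 48 h drug exposure at 37 C, 5% CO2, on cells seeded 16 h beforehand. ATP content read by ATPlite luminescence.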

OV90 = assay: as above; conditions: Gynecologic cancer cell panel viability, ATPlite luminescence, 48 h; series mostly up to 57.5 µM
Outline: as §1

PA-1 = assay: as above; conditions: Gynecologic cancer cell panel viability, ATPlite luminescence, 48 h; series mostly up to 57.5 µM
Outline: as §1

SKOV3 = assay: as above; conditions: Gynecologic cancer cell panel viability, ATPlite luminescence, 48 h; series mostly up to 57.5 µM
Outline: as §1

Tov-21-G = assay: as above; conditions: Gynecologic cancer cell panel viability, ATPlite luminescence, 48 h; series mostly up to 57.5 µM
Outline: as §1

Tov112D = assay: as above; conditions: Gynecologic cancer cell panel viability, ATPlite luminescence, 48 h; series mostly up to 57.5 µM
Outline: as §1

[1] = Drug repurposing screens with cells derived from glioblastoma tumor samples (AID 1345199); conditions: GBM patient neurospheres viability, ATP luminescence, 48 h; also: nearly all actives have a fitted effect of over 40% in size
Outline: (§2)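 Primary testing used CD133+ neurospheres from four GBM patients, seven concentrations, 48 h exposure and ATP-based viability; confirmation added three slower-growing patient lines.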

astro = assay: as above; conditions: viability, ATP luminescence, 48 h; series mostly up to 45.9 µM
Outline: as §2

[2] = at 45.9 µM (top of the series), tumour line B
[3] = at 45.9 µM (top of the series), tumour line D
[4] = at 46 µM (top of the series), tumour line A
[5] = at 46.1 µM (top of the series), tumour line C
% is scaled to controls: 0 for no effect and ±100 for the full control effect.

Cc1cc(C)c(NC(=O)CN(CC(=O)O)CC(=O)O)c(C)c1Br
inactive: outcome (JEG-3) | Potency (OV90) | outcome (PA-1) | outcome (SKOV3) | outcome (Tov-21-G) | outcome (Tov112D) | activity, negative = cell killing [1, 2] -5.55% | activity, negative = cell killing [1, 3] -2.68% | activity, negative = cell killing [1, 4] -17.3% | activity, negative = cell killing [1, 5] -18.8% | outcome (astro)

O=C(O)c1cc(=O)c2ccccc2o1
inactive: outcome (JEG-3) | Potency (OV90) | outcome (PA-1) | outcome (SKOV3) | outcome (Tov-21-G) | outcome (Tov112D) | activity, negative = cell killing [1, 2] -4.66% | activity, negative = cell killing [1, 3] -22.4% | activity, negative = cell killing [1, 4] -22.8% | activity, negative = cell killing [1, 5] -14.3% | outcome (astro)

Cn1c([N+](=O)[O-])cnc1COC(N)=O
inactive: outcome (JEG-3) | Potency (OV90) | outcome (PA-1) | outcome (SKOV3) | outcome (Tov-21-G) | outcome (Tov112D) | activity, negative = cell killing [1, 2] -9.55% | activity, negative = cell killing [1, 3] -8.48% | activity, negative = cell killing [1, 4] -18.6% | activity, negative = cell killing [1, 5] -20.8% | outcome (astro)

CC(C)C[C@@H](N)C(=O)O
inactive: outcome (JEG-3) | Potency (OV90) | outcome (PA-1) | outcome (SKOV3) | outcome (Tov-21-G) | outcome (Tov112D) | activity, negative = cell killing [1, 2] 3.77% | activity, negative = cell killing [1, 3] 29.1% | activity, negative = cell killing [1, 4] 14.9% | activity, negative = cell killing [1, 5] -0.0622% | outcome (astro)

COc1cc(O)cc(O)c1
inactive: outcome (JEG-3) | Potency (OV90) | outcome (PA-1) | outcome (SKOV3) | outcome (Tov-21-G) | outcome (Tov112D) | activity, negative = cell killing [1, 2] -0.182% | activity, negative = cell killing [1, 3] -4.84% | activity, negative = cell killing [1, 4] -38.5% | activity, negative = cell killing [1, 5] -3.31% | outcome (astro)

CCS(=O)(=O)CCn1c([N+](=O)[O-])cnc1C
inactive: outcome (JEG-3) | Potency (OV90) | outcome (PA-1) | outcome (SKOV3) | outcome (Tov-21-G) | outcome (Tov112D) | activity, negative = cell killing ([1]; at 20 µM (top of the series), tumour line C) -12.4% | activity, negative = cell killing ([1]; at 21.2 µM (top of the series), tumour line B) -11.3% | activity, negative = cell killing ([1]; at 21.2 µM (top of the series), tumour line D) 3.43% | activity, negative = cell killing ([1]; at 21.3 µM (top of the series), tumour line A) -20.5% | outcome (astro)

CN[C@@H]1[C@@H](O)[C@@H](O[C@@H]2[C@H](O)[C@H](O[C@H]3OC(CN)=CC[C@H]3N)[C@@H](N)C[C@H]2N)OCC1(C)O (stereo partly specified)
inactive: outcome (JEG-3) | Potency (OV90) | outcome (PA-1) | outcome (SKOV3) | outcome (Tov-21-G) | outcome (Tov112D) | activity, negative = cell killing [1, 2] -0.265% | activity, negative = cell killing [1, 3] 7.79% | activity, negative = cell killing [1, 4] -24.3% | activity, negative = cell killing [1, 5] -7.7% | outcome (astro)

CCCCCC(C)N (stereo unspecified)
inactive: outcome (JEG-3) | Potency (OV90) | outcome (PA-1) | outcome (SKOV3) | outcome (Tov-21-G) | outcome (Tov112D) | activity, negative = cell killing [1, 2] -17% | activity, negative = cell killing [1, 3] -7.45% | activity, negative = cell killing [1, 4] -32% | activity, negative = cell killing [1, 5] -13.3% | outcome (astro)

CN1C[C@@H]2C[C@H]1CN2c1cc2c(cc1F)c(=O)c(C(=O)O)cn2C1CC1
inactive: outcome (JEG-3) | Potency (OV90) | outcome (PA-1) | outcome (SKOV3) | outcome (Tov-21-G) | outcome (Tov112D) | activity, negative = cell killing [1, 2] 4.99% | activity, negative = cell killing [1, 3] -9.88% | activity, negative = cell killing [1, 4] -19.7% | activity, negative = cell killing [1, 5] 3.73% | outcome (astro)

NC(=O)CCCCC1CCSS1 (stereo unspecified)
inactive: outcome (JEG-3) | Potency (OV90) | outcome (PA-1) | outcome (SKOV3) | outcome (Tov-21-G) | outcome (Tov112D) | activity, negative = cell killing [1, 2] -3.9% | activity, negative = cell killing [1, 3] 6.2% | activity, negative = cell killing [1, 4] -23.7% | activity, negative = cell killing [1, 5] 2.37% | outcome (astro)

CC(=O)Oc1cccc(C)c1
inactive: outcome (JEG-3) | Potency (OV90) | outcome (PA-1) | outcome (SKOV3) | outcome (Tov-21-G) | outcome (Tov112D) | activity, negative = cell killing [1, 2] -2.63% | activity, negative = cell killing [1, 3] -6.87% | activity, negative = cell killing [1, 4] -17.9% | activity, negative = cell killing [1, 5] -0.258% | outcome (astro)

O=C(O)c1ccccc1C(=O)Nc1ccc(S(=O)(=O)Nc2nccs2)cc1
inactive: outcome (JEG-3) | Potency (OV90) | outcome (PA-1) | outcome (SKOV3) | outcome (Tov-21-G) | outcome (Tov112D) | activity, negative = cell killing [1, 2] -6.87% | activity, negative = cell killing [1, 3] -3.34% | activity, negative = cell killing [1, 4] -31.1% | activity, negative = cell killing [1, 5] 1.95% | outcome (astro)

CC(=O)N[C@H]1[C@H]([C@H](O)[C@H](O)CO)OC(C(=O)O)=C[C@@H]1N=C(N)N
inactive: outcome (JEG-3) | Potency (OV90) | outcome (PA-1) | outcome (SKOV3) | outcome (Tov-21-G) | outcome (Tov112D) | activity, negative = cell killing [1, 2] -18.7% | activity, negative = cell killing [1, 3] -2.37% | activity, negative = cell killing [1, 4] -22.1% | activity, negative = cell killing [1, 5] -20.3% | outcome (astro)

O=c1[nH]c(=O)c2ccccc2o1
inactive: outcome (JEG-3) | Potency (OV90) | outcome (PA-1) | outcome (SKOV3) | outcome (Tov-21-G) | outcome (Tov112D) | activity, negative = cell killing [1, 2] -11% | activity, negative = cell killing [1, 3] -4.94% | activity, negative = cell killing [1, 4] -29.8% | activity, negative = cell killing [1, 5] -24.8% | outcome (astro)

O=C(/C=C/c1ccccc1)OCc1ccccc1
inactive: outcome (JEG-3) | Potency (OV90) | outcome (PA-1) | outcome (SKOV3) | outcome (Tov-21-G) | outcome (Tov112D) | activity, negative = cell killing [1, 2] -5.75% | activity, negative = cell killing [1, 3] -8.15% | activity, negative = cell killing [1, 4] -17.7% | activity, negative = cell killing [1, 5] -14.4% | outcome (astro)

COc1ccccc1OC(=O)Oc1ccccc1OC
inactive: outcome (JEG-3) | Potency (OV90) | outcome (PA-1) | outcome (SKOV3) | outcome (Tov-21-G) | outcome (Tov112D) | activity, negative = cell killing [1, 2] -6.75% | activity, negative = cell killing [1, 3] -3.45% | activity, negative = cell killing [1, 4] -34.8% | activity, negative = cell killing [1, 5] -5.39% | outcome (astro)
